Among the data in PubChem BioAssay are z-score and composite z-score values, retold here.

Unmarked numbers belong to inactive results. Active and inactive are the calls of the source.
Further: test concentration not given here.

System in the first assay: not listed separately
Nature of the assay: viability profiling in MM1S myeloma cells – cell-based, resazurin fluorescence, basal, 24 h, PK04 Diversity Set, profiling panel (AID 1174).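 Further: MM1S multiple myeloma cell line.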 As to conditions: higher = more signal, called active from +8 up or from −8 down. A general note: Resazurin is reduced to fluorescent resorufin, in cell work by metabolically active cells.
On to `O=C1C[C@@](C(=O)NC2CC2)(c2ccc([N+](=O)[O-])cc2)[C@@H](c2ccc(CO)cc2)N1CC12CC3CC(CC(C3)C1)C2`, for which the z-score was -2.23.
Consider `COc1ccc(C(O)C2C=CC3C(=O)N(C)C(=O)C3N2Nc2ccccc2)cc1OCc1ccccc1` (stereo not given), for which the z-score is -0.157.
Still for that read-out and setting: in the case of `[N-]=[N+]=NCc1ccccc1C[C@@]1(C(=O)N2CCOCC2)N=C(c2ccc(OCCCO)cc2)O[C@@H]1c1ccccc1CN=[N+]=[N-]` it was -2.22; in that of `CN1C(=O)C2C=CC(C(O)c3ccccn3)N(Nc3ccccc3)C2C1=O` (stereo not given), -0.467; in that of `COc1ccc(C#Cc2ccc3c(c2)[C@]2(C(=O)N3)[C@H](c3ccc(O)cc3)N3[C@H](c4ccccc4)[C@H](c4ccccc4)OC(=O)[C@H]3[C@@H]2C(=O)N2CCCCCCC2)cc1`, 0.0901.
For `O=C1OCCC=C[C@H]2OC34C=CCN(Cc5ccccc5)C(=O)[C@H]3N(CCCCCO)C(=O)[C@@H]4C12` (stereo not given in full), the z-score is 1.61.
For the compound `COC(=O)C(CC#Cc1ccc2c(c1)[C@]1(C(=O)N2)[C@H](C(=O)NC[C@H](O)c2ccccc2)[C@H]2C(=O)O[C@H](c3ccccc3)[C@H](c3ccccc3)N2[C@@H]1c1ccc(OCCO)cc1)C(=O)OC`, the z-score is -0.0507.
With `COCCOC(=O)N1C(=O)[C@@]2(c3cc(C#CCNC(N)=O)ccc31)[C@H](c1ccc(O)cc1)N1[C@H](c3ccccc3)[C@H](c3ccccc3)OC(=O)[C@H]1[C@@H]2C(=O)NC[C@H](O)c1ccccc1`, the z-score was 0.302.
Take `COC(=O)[C@@]1(Cc2ccccc2)[C@H]2c3cc(C(=O)N4CCCC4)n(Cc4ccc(C)o4)c3C[C@H]2CN1C(=O)c1ccccc1`: the z-score was -1.5.
As to `COCC(=C=CC[C@H](O)c1ccc(OCCO)cc1)C[C@H](O)c1cc(Cl)cc(Cl)c1O`, the z-score was 0.668.

A further assay deals with Dihydroorotate dehydrogenase (quinone), mitochondrial (Plasmodium falciparum (isolate 3D7)) (UniProt Q08210). Briefly: inhibition of P. falciparum DHODH – biochemical, C-terminal His tag, absorbance 600 nm, primary screen (AID 1175).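 Further: recombinant parasite enzyme with a five histidine tag at its C terminus.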 As to conditions: PfDHODH enzyme, DCIP absorbance 600 nm; higher = more signal, called active from +8 up or from −8 down.
Sequence of Dihydroorotate dehydrogenase (quinone), mitochondrial (Plasmodium falciparum (isolate 3D7)) (Q08210 whole entry, looked up): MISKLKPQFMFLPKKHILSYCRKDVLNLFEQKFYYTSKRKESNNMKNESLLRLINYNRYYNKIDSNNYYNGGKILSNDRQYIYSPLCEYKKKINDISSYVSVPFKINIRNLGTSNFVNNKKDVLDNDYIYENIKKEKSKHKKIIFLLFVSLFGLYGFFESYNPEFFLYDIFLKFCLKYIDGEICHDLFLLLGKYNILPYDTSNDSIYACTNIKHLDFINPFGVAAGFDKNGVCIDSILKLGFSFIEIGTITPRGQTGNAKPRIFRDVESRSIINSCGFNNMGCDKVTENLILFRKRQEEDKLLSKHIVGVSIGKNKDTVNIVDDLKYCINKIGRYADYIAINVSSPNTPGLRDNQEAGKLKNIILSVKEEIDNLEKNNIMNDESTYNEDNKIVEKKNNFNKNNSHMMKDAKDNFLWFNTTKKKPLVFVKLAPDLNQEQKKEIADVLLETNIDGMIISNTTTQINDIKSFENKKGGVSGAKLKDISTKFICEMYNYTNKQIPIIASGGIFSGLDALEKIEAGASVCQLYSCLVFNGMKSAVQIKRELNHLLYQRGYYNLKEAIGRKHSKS
For the compound `C=CCC(OC(C)=O)[C@@H]1[C@@H](N(Cc2ccc(-c3ccccc3)cc2)C(=O)Cc2ccc(OC)cc2)c2cc(OCCCO)ccc2N1C(=O)c1ccc2ccccc2n1` (stereo not given in full), the composite z-score was -0.574.
Consider `COc1ccc(C#Cc2ccc3c(c2)[C@]2(C(=O)N3)[C@H](C(=O)NC[C@H](O)c3ccccc3)[C@H]3C(=O)O[C@H](c4ccccc4)[C@H](c4ccccc4)N3[C@@H]2c2ccc(OCCO)cc2)cc1`, for which the composite z-score was -0.0157.
On to `COCCOC(=O)N1C(=O)[C@@]2(c3cc(C#CC4(O)CCCCCC4)ccc31)[C@H](C(=O)N1CCCCCCC1)[C@H]1C(=O)O[C@H](c3ccccc3)[C@H](c3ccccc3)N1[C@@H]2c1ccccc1OCCO`, for which the composite z-score was 0.969.
For `COC(=O)c1ccc(OC)c(/C=C\CC(OC(C)=O)c2ccccc2)c1` (stereo not given), the composite z-score was -3.79.
As for `Cc1ccc([C@H]2C(C(=O)O)=C[C@@H](C)N2S(=O)(=O)c2ccc(C)cc2)cc1`, the composite z-score is -0.377.
Turning to `NCCCCCCNC(=O)[C@H]1C[C@H]2C(=O)NCC(=O)N2[C@H]1c1cccc(OCCO)c1`, the composite z-score was -0.42.
On the same count and under the same terms, in the case of `COc1ccc(CCN2C(=O)[C@@]3(Cc4ccccc42)c2ccccc2C(=O)N(Cc2ccccc2Cl)[C@H]3c2ccc(CO)cc2)cc1` it was -6.31; in that of `C=CC[C@@H](OC(=O)Nc1ccc(OC)cc1)c1ccc(O)c2ccccc12`, -7.4; in that of `CC(C)C[C@@H]1NC(=O)[C@@H]2C[C@H](C(=O)NCCCCCC[N+](C)(C)C)[C@H](c3ccc(O)cc3)N2C1=O`, 0.191.
Take `O=C1C=CC(=O)[C@@H]2CC(COc3ccccc3)=C3[C@@H](CCc4ccccc4)OB(O)C[C@@H]3[C@H]12`: the composite z-score was -2.68.
In the case of `CN(C)CCCCNC(=O)[C@H]1C[C@H]2C(=O)N[C@@H](Cc3ccccc3)C(=O)N2[C@H]1c1ccc(O)cc1`, the composite z-score is -16.7 (active).
In the case of `CCCC[C@H]1OB(O)C[C@H]2C1=C(C)C[C@H]1C(=O)N(Cc3ccccc3)C(=O)[C@H]12`, the composite z-score was -0.231.
On the same count and under the same terms, in the case of `C=C[C@@H](COC(C)=O)N(Cc1ccc([N+](=O)[O-])cc1)S(=O)(=O)c1ccc(Br)cc1` it was -1.01.
Turning to `COc1ccc([Si](C)(C)[C@@H]2[C@@H](CCn3cc([C@H](O)c4ccccc4)nn3)O[C@]3(C(=O)N(Cc4ccc(N5C(=O)c6cccc7cccc5c67)cc4)c4ccccc43)[C@H]2C)cc1`, the composite z-score was -0.609.
For the compound `CC(C)(C)OC(=O)CC[C@@]1(C(=O)NCCN2CCOCC2)N=C(c2ccc(OCCCO)cc2)O[C@@H]1c1ccccc1`, the composite z-score was -0.317.
